HCMV antiviral – blocks human cytomegalovirus replication. HFF cells, HCMV-luciferase reporter, 72 h; active compounds read low. activity change, negative = inhibition, % at 57.5 µM. hit rate 4.5% among 410,000; in the data active means activity change below about -60%; inconclusive means no clear call, values can overlap the other calls; inactive means above about -39%
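Inhibition of viral replication was scored as loss of reporter luminescence in HFFs infected with HCMV-luciferase (MOI 1 PFU/cell) for 72 h; compounds tested at 2 doses, normalized to buffer and Salinomycin controls.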
Pf growth 96h – inhibits malaria parasite growth, 96 h. hit rate 6.9% among 320,000. P. falciparum luciferase reporter growth, 96 h. AID 504834. Potency, µM (top dose mostly 28.7 µM), most hits filed as inhibitors
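Parasite growth measured via integrated firefly luciferase reporter in P. falciparum. Infected erythrocytes at 2% hematocrit, 0.05% parasitemia final were treated 96 hours at 37 C under 5% CO2, and luminescence was read.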
Pf growth 48h – P. falciparum growth inhibition at 48 hours (one generation); P. falciparum luciferase growth in erythrocytes, 48 h; Potency, µM (series often up to 28.7 µM), hits mostly inhibitors; hit rate 5.9% among 310,000; AID 504832
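Here the parasites carry a stable luciferase gene and grow inside erythrocytes in Albumax-based RPMI medium with compound for one erythrocytic cycle. Activity is scored as loss of luminescent signal.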
Shiga inhibitor – Shiga toxin inhibition; AID 2315; hit rate 9.2% among 290,000; inhibition, % at 38.7 µM; Vero cells, Shiga toxin protein synthesis inhibition reporter; in the data active means inhibition mostly above about 28%, no sharp cut-off; inactive means mostly below about 43%
Cycloheximide cs – affects cycloheximide protein synthesis inhibition readout, counter-screen. cell reporter, cycloheximide protein synthesis inhibition counterscreen. max response, %. hit rate 12% among 300,000. AID 2314; in the data active means max response mostly above about 13%, no sharp cut-off; inactive means mostly below about 14%; further: read at 38.3 µM for the half of the compounds with a filed dose
Numbers stand for hits; [ ] = another dose, or the depositor's remark. An excerpt weighted towards active compounds, which were near 20% of everything screened. Unless noted, the call rests on the fitted dose curve; in most records, active means well fitted inhibition curve with a large enough effect; inconclusive means small, poorly fitted or top-dose-only effect, or another doubt; inactive means no such curve, though single readings can be large or run the other way.

Screening CC(=O)c1ccc2c(c1)CCN2 returned HCMV antiviral inactive.
`Cc1cccn2c(=O)c3cc(C(=O)NCc4ccc(F)cc4)c(=N)n(CC4CCCO4)c3nc12` (configuration not stated) gave HCMV antiviral inconclusive, Pf growth 96h 2.9µM, Pf growth 48h 4.1µM, Shiga inhibitor inactive and Cycloheximide cs inactive.
CN(C(=O)COc1nc2ccccc2s1)c1ccccc1 was read as Shiga inhibitor 23.4 and Cycloheximide cs inactive.
Screening c1ccc(Cc2nc(-c3ccccn3)no2)cc1 returned HCMV antiviral inactive, Pf growth 96h inactive[5.75 µM], Pf growth 48h inactive, Shiga inhibitor 94 and Cycloheximide cs 50.
For COc1ccc(-c2c(NC(=O)c3ccco3)oc3c(C)cccc3c2=O)cc1 the results were HCMV antiviral inactive, Pf growth 96h inactive, Pf growth 48h inactive, Shiga inhibitor inactive and Cycloheximide cs inactive.
For COc1ccc(CC(=O)N2CCCC2)c(OC)c1 the results were HCMV antiviral inactive, Pf growth 96h inactive, Pf growth 48h inactive, Shiga inhibitor inactive and Cycloheximide cs inactive.
For Cc1cc(C)n(-c2cc(N3CCN(C(=O)c4ccc(C(C)(C)C)cc4)CC3)ccc2[N+](=O)[O-])n1 the results were HCMV antiviral inactive, Pf growth 96h 9.3µM, Pf growth 48h 4.7µM, Shiga inhibitor inactive and Cycloheximide cs inactive.
CC(C)NC(=O)NC(=O)COc1ccc(Br)cc1Br was read as HCMV antiviral inactive, Pf growth 96h inactive, Pf growth 48h inactive, Shiga inhibitor 75 and Cycloheximide cs 130.
`COc1ccc(-c2oc3c(c2-c2cnc(OC)nc2)C(O)CC3)cc1` (configuration not stated) gave HCMV antiviral inactive.
Screening Cc1ccccc1Cn1c2ccccc2c2cnn(CC(=O)NCCCc3ccccc3)c(=O)c21 returned HCMV antiviral -81.
Screening CCOc1cc(C(=S)N2CCCCC2)ccc1OCC(=O)NCc1ccccc1 returned HCMV antiviral inactive, Pf growth 96h 3.7µM, Shiga inhibitor inactive and Cycloheximide cs inactive.
O=C(COc1ccccc1)Nc1cccc2nsnc12 was read as HCMV antiviral inactive, Pf growth 96h inactive, Pf growth 48h inactive, Shiga inhibitor inactive and Cycloheximide cs 66.
Cc1ccc(SCCC(=O)NNC(=O)c2ccccc2F)cc1 was read as HCMV antiviral inactive.
C/C(CC(=O)Nc1ccc(N(C)C)cc1)=N\NC(=O)c1ccc(Cl)cc1Cl was read as HCMV antiviral inactive, Pf growth 96h inactive, Pf growth 48h inactive, Shiga inhibitor inactive and Cycloheximide cs inactive.
Screening COc1ccccc1OCc1cc(C(=O)N2CCCC(OCc3cccnc3)C2)no1 (configuration not stated) returned HCMV antiviral inactive, Pf growth 96h 12µM, Pf growth 48h inactive, Shiga inhibitor 96 and Cycloheximide cs 58.
CCCCC(=O)NC(c1ccccc1Cl)c1ccc2cccnc2c1O (configuration not stated) was read as HCMV antiviral -96, Pf growth 96h inactive, Pf growth 48h 2.3µM, Shiga inhibitor inactive and Cycloheximide cs inactive.
Cc1ccc(S(=O)(=O)N2CCOCC2)cc1C(=O)Nc1cc(Cl)ccc1N1CCOCC1 was read as HCMV antiviral inactive, Pf growth 96h inconclusive and Pf growth 48h 4.7µM.
`Nc1nc(SCc2ccccc2)c2[nH]cnc2n1` gave HCMV antiviral inactive, Pf growth 96h inactive, Pf growth 48h inactive, Shiga inhibitor inactive and Cycloheximide cs inactive.
Screening O=C(Nc1cc(=O)[nH]c(=O)[nH]1)c1cc(Cl)ccc1Cl returned HCMV antiviral inactive, Pf growth 96h inactive, Pf growth 48h inactive, Shiga inhibitor inactive and Cycloheximide cs inactive.
`COc1ccccc1/C=C1\SC(N2CCC(C)CC2)=NC1=O` gave HCMV antiviral inactive, Pf growth 96h inactive, Pf growth 48h inactive[0.00184 µM], Shiga inhibitor 57 and Cycloheximide cs 26.
For Cc1ccc(C)c(Cn2c(SCC(=O)NCc3ccccc3)nc3ccccc32)c1 the results were HCMV antiviral inactive.
Screening Cc1cccc(/C=C2/Sc3ccc(C(=O)NCCN4CCCC4)cc3NC2=O)c1 returned HCMV antiviral inconclusive, Pf growth 96h inactive, Pf growth 48h inconclusive, Shiga inhibitor inactive and Cycloheximide cs inactive.
For OCCOc1ccc(C2=NCCO2)cc1 the results were HCMV antiviral inactive, Pf growth 96h inactive, Pf growth 48h inactive, Shiga inhibitor inactive and Cycloheximide cs 15.
Screening COc1ccc(OC)c(C2CC(c3ccccc3)=NN2C(=S)Nc2ccccc2)c1 (configuration not stated) returned HCMV antiviral inactive, Pf growth 96h inconclusive, Pf growth 48h 2.3µM, Shiga inhibitor inactive and Cycloheximide cs inactive.
`CC(NC(=O)c1cc(-c2ccncc2)nc2ccc(Cl)cc12)C1CCCO1` (configuration not stated) gave HCMV antiviral inactive, Pf growth 96h inactive, Pf growth 48h inconclusive, Shiga inhibitor 38 and Cycloheximide cs 13.
Screening Cn1cnnc1SCC(=O)Nc1ccc2c(c1)CCC2 returned HCMV antiviral inactive, Pf growth 96h inactive, Pf growth 48h inactive, Shiga inhibitor 35 and Cycloheximide cs 15.
Screening CSCC[C@H](NC(=O)[C@H](CC(C)C)NC(=O)CCNC(=O)[C@@H](NC(=O)[C@H](Cc1ccccc1)NC(=O)[C@H](CO)NC(=O)[C@@H](N)CC(=O)O)C(C)C)C(N)=O returned Shiga inhibitor inactive and Cycloheximide cs inactive.
For CN(C)c1ccc(-c2ccccc2)nn1 the results were HCMV antiviral inactive, Pf growth 96h inactive, Shiga inhibitor 94 and Cycloheximide cs 32.
`CC(=O)Nc1cccc(C(=O)NCc2ccc3c(c2)CCN3C(C)=O)c1` gave HCMV antiviral inactive.
`CCOC(=O)c1c(NC(=O)COc2cccc3c2CCN(Cc2ccc(F)cc2)C3=O)sc2c1CCC2` gave Pf growth 96h inactive, Pf growth 48h inactive, Shiga inhibitor inactive and Cycloheximide cs inactive.
`C=CCOc1ccccc1CN1CCCC(CCC(=O)N(C)CCc2ccccn2)C1` (configuration not stated) gave HCMV antiviral inactive, Pf growth 96h 11.7µM, Pf growth 48h inactive, Shiga inhibitor inactive and Cycloheximide cs inactive.
Screening COc1ccc(-n2nc(C(=O)NCC(=O)NCCCN3CC(C)CC(C)C3)c3ccccc3c2=O)cc1OC (configuration not stated) returned HCMV antiviral inactive, Pf growth 96h inactive, Pf growth 48h inactive, Shiga inhibitor inactive and Cycloheximide cs inactive.
CCOC(=O)c1cc(-c2ccccc2)nc2c1c(C)nn2-c1ccccn1 was read as HCMV antiviral inactive, Pf growth 48h inconclusive, Shiga inhibitor inactive and Cycloheximide cs inactive.

Screening results: PubChem, National Center for Advancing Translational Sciences (NCATS)
